Bioassay records as filed in PubChem BioAssay.
This excerpt belongs to a sample that is enriched for hits.
mHTT CaM bind: mutant huntingtin-calmodulin interaction inhibitors – biochemical, AlphaScreen, primary screen; P42858; AlphaScreen His-mHTT/GST-CaM binding, luminescence; inhibition, % at 15 µM; hit rate 3.6% among 190,000; AID 1671202, 2021;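 further: 0% = both proteins with DMSO and 100% = one protein alone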
Target sequence (P42858 whole entry, looked up, stated change not applied): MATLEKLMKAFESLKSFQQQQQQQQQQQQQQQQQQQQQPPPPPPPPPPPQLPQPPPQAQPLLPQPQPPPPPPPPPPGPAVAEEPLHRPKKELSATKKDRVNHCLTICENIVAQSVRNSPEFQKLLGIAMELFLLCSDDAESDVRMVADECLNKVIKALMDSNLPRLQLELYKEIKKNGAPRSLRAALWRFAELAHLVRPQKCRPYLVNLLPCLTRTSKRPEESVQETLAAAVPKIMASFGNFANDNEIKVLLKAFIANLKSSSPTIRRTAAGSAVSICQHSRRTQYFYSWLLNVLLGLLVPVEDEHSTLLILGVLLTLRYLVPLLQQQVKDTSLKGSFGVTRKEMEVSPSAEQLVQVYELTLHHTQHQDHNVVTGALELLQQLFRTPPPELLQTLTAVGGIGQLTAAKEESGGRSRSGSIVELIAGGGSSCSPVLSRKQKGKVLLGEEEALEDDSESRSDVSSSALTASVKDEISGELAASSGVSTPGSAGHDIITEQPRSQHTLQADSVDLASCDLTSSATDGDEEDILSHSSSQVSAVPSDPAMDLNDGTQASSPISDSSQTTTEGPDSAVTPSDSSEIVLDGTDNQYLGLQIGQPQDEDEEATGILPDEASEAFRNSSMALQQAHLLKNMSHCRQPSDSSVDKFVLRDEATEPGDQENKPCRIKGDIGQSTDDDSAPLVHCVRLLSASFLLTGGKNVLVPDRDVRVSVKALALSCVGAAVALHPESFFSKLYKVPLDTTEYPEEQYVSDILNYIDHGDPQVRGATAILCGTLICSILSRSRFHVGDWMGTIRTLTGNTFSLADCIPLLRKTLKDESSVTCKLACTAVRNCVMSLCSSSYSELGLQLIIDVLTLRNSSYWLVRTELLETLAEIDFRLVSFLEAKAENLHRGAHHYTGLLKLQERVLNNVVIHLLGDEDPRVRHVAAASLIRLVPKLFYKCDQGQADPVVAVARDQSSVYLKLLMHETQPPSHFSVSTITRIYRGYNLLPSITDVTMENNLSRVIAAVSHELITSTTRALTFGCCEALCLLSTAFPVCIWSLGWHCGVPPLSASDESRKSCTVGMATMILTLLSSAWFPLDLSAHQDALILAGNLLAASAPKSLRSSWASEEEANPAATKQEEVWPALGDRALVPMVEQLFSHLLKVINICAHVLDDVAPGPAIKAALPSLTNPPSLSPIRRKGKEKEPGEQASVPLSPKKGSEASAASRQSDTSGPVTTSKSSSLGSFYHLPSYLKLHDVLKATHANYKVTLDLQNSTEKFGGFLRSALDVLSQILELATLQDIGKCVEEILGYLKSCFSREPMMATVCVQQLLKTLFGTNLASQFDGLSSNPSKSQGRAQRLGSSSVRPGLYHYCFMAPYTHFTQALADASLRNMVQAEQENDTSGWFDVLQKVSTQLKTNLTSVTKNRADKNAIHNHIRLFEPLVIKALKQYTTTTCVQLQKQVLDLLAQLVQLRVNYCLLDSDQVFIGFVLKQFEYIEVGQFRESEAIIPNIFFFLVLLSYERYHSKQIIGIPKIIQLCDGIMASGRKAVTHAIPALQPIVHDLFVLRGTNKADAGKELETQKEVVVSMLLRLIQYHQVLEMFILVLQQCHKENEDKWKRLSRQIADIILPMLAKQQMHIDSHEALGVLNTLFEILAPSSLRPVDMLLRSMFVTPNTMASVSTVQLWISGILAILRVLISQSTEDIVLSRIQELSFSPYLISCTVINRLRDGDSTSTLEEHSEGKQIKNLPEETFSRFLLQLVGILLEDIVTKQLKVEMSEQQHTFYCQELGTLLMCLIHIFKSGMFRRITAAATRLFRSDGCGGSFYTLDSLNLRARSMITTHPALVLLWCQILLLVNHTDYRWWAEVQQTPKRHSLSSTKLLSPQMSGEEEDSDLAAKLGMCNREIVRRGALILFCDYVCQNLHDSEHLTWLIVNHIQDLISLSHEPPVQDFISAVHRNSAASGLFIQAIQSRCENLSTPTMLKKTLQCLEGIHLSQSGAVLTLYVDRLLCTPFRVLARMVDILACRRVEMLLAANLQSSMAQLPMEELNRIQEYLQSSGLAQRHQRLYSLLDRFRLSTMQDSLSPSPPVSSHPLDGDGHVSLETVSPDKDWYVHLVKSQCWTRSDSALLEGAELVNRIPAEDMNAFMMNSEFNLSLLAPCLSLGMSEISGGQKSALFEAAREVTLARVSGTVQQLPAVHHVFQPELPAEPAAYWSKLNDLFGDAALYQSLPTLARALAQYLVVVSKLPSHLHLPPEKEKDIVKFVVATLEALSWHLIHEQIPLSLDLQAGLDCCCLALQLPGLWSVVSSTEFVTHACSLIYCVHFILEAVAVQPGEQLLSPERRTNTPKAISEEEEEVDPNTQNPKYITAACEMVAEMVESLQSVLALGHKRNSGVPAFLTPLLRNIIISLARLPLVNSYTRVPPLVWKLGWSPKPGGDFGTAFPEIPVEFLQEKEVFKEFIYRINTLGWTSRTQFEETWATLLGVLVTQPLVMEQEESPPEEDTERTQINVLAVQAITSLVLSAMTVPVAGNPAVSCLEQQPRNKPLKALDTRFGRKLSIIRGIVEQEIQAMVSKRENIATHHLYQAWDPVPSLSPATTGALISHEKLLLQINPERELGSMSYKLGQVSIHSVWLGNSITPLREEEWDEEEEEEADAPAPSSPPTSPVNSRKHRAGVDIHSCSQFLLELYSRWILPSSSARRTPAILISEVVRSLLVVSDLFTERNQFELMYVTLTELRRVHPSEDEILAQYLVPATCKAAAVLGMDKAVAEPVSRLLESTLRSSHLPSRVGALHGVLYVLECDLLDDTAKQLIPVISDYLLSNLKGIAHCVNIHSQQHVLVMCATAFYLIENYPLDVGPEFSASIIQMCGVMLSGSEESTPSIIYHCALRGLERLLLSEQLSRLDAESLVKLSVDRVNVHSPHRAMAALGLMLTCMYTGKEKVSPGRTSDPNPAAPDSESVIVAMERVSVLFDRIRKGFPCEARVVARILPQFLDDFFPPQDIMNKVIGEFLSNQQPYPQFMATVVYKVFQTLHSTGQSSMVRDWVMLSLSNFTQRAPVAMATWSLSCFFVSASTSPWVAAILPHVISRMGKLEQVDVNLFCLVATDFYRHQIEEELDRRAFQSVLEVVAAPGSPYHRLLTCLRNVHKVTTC
Pf apPOL block: Pf-apPOL inhibitors, biochemical, fluorescence; Plasmodium falciparum apicoplast DNA polymerase (apPOL); Recombinant Pf-apPOL, molecular beacon fluorescence, 1.5 h; inhibition, % at 10 µM; AID 1794808, 2022; hit rate 0.25% among 210,000
Active calls of the source: *; i = inactive; · = no result shown; ! = not confirmed by another sample. No stated cut-off is given here; in the data, active means inhibition above about 50%; inactive means the rest.

SMILES | mHTT CaM bind | Pf apPOL block
N#Cc1cc(F)ccc1C(F)(F)F | 0.7 | ·
Cc1cc(-c2ccccc2)nc2cc(C(=O)N3CCOCC3)nn12 | 5.0 | -1.9
CC(C)C(=O)Nc1ccc(N2CCCN(C(=O)c3cccc(Cl)c3)CC2)nc1 | 0.2 | 1.3
CCC(C)Nc1nc(C)nc2c1c(C)nn2-c1ccccc1 (centres undefined) | 99.3* | 1.5
CC(=O)N1CCCC(c2ccnc(Nc3ccc(F)cc3)n2)C1 (centres undefined) | 14.8 | -8.4
CC12CC3CC(C1)CC(C(=O)O)(C3)C2 | -3.3 | -4.6
COc1cc(S(=O)(=O)n2nnc3ccccc32)ccc1Cl | 88.0*! | -8.9
Cc1cccc2[nH]c(-c3ccc(NC(=O)c4ccc(N)cc4)cc3)nc12 | 21.0 | -2.4
CC(C)(C)C1CC=C2C(C#N)=C(N)C(C#N)(C#N)C(CCc3ccccc3)C2C1 (centres undefined) | 65.0* | -11.9
Cc1cccc(C(=O)N2N=C(c3ccc(Br)cc3)CC2(O)C(F)(F)F)c1 (centres undefined) | 97.0* | 0.9
COc1ccc(-n2nc3c(c2NC(=O)c2ccc(Br)cc2)CSC3)cc1 | 30.0 | 5.0
O=C(C=NNc1ccccc1)Nc1ccccc1C(=O)O | · | 88.5*
Cc1ccc(-n2nnnc2CNC(=O)c2cccs2)cc1 | -4.6 | -2.1
COc1ccc(-c2ccc(CN3C(CC(C)C)C(=O)N(Cc4cn(Cc5ccco5)nn4)CCS3(=O)=O)cc2)cc1OC (centres undefined) | 29.9 | -2.5
CC1=C(C(=O)NCCN2CCN(C)CC2)C2(CCCCC2)OC1=O | -4.3 | -4.3
N=C1NC(=O)/C(=C/c2ccc(O)c([N+](=O)[O-])c2)S1 | 49.0 | -2.5
COc1cc(/C=C2/SC(=N)NC2=O)ccc1OCc1ccccc1 | 28.0 | 0.9
CC(C)CC(C(=O)Nc1cccc(Cl)c1)N1C(=O)c2ccccc2C1=O (centres undefined) | 63.0* | 0.9
N=C1S/C(=C\c2ccc(-c3cccc(C(=O)O)c3)o2)C(=O)N1c1nonc1N | 47.0 | -1.1
COc1ccc(C2CC(=O)NC(Nc3nc(C)c4ccc(C)cc4n3)=N2)cc1 (centres undefined) | 68.4* | -11.2
CC(C)n1c(C2CCN(C(=O)NCCc3ccccc3)C2)nc2ccncc21 (centres undefined) | -2.2 | -6.0
CNC(=O)CC1CCN(c2ccnc(NC)n2)CC1 | -1.7 | 93.1*
Cc1ccc(-c2nc(C=Nc3ccc(Br)cn3)c(O)o2)cc1 | -1.0 | -1.6
CCOc1ccccc1CNC(=O)C1CC(=O)N(c2ccc3oc(C)nc3c2)C1 (centres undefined) | 15.4 | -2.0
CCCNc1cc(N2CCC(CCC(=O)Nc3cc(C)ccc3OC)CC2)ncn1 | 58.8* | -6.1
SMILES | mHTT CaM bind | Pf apPOL block
CCOC(=O)c1ccc(NS(=O)(=O)c2ccc3[nH]c4c(c3c2)CCCC4)cc1 | 86.6* | -1.3
Cc1cc(C=Nc2ccc3c(c2)OCCO3)c(O)c(Br)c1C | 10.0 | -0.8
COc1cccc(C(=O)N2CCc3c(c(-c4nc(-c5ccccc5)no4)nn3C)C2)c1 | 29.6 | -0.8
O=C(NC1CC1)c1ccc(OCC2CCCN(C(=O)c3ccccc3Cl)C2)cc1 (centres undefined) | -1.0 | -0.5
O=C(NCc1ccco1)c1ccc(F)cc1 | -1.6 | -6.1
CCCN1CC=C2C(C#N)=C(N)C(C#N)(C#N)C(c3ccccc3Cl)C2C1 (centres undefined) | 38.0 | -1.5
CCC(=O)N1CCc2c(c(C(=O)NCc3ccc4c(c3)OCO4)nn2C)C1 | 30.1 | -5.2
CC(=O)N(C1=C(N2CCCCC2)C(=O)c2ccccc2C1=O)c1ccccc1C | 27.1 | -12.2
Cc1cc2c(cc(C(=O)NCc3ccccn3)n2CC2CCC2)s1 | 56.7* | -1.6
COc1cc(/C=C(\C#N)c2nc(-c3ccccc3)cs2)ccc1O | 97.0* | -2.8
COc1cc(C2Oc3c(OC)cccc3C3CC(c4ccco4)=NN32)cc(OC)c1OC (centres undefined) | 38.0 | -14.5
Nc1nnc(-c2ccccc2)s1 | -8.2 | 2.6
COc1cccc2cc(C(=O)NCC3(O)CCOc4ccccc43)c(=O)oc12 (centres undefined) | 22.1 | -0.6
COc1ccc(S(=O)(=O)N2CCC(c3noc(-c4ccccc4C)n3)CC2)cc1Cl | 1.4 | 2.0
COc1cc(C=O)ccc1OCc1ccccc1F | -11.6 | 0.6
CCc1ccccc1NC(=O)N1CCCC1c1nc(-c2ccccc2)no1 (centres undefined) | -3.8 | -1.3
CC(C)CCNC(=O)CCC(=O)N1CCCn2nc(-c3cccn3C)cc21 | 19.4 | -3.1
O=C(Nc1ccc(C(F)(F)F)cc1[N+](=O)[O-])O[C@H]1[C@H](Cc2ccccc2)NS(=O)(=O)[C@H]2C[C@@H]3C=C[C@]12O3 | 65.0* | -4.6
O=C1C(=Cc2c[nH]c3ccccc23)C(=O)c2ccccc21 | 57.0*! | -0.1
O=[N+]([O-])CC(c1ccc2c(c1)OCO2)c1c[nH]c2ccccc12 (centres undefined) | 20.3 | -5.6
Cc1ccc(C2=NC(=C(Cl)Cl)C(=O)N2)cc1 | 100.0* | -2.7
CCOC(=O)CCCN1C(=O)C(=Cc2ccc3c(c2)OCO3)SC1=S | 14.5 | -5.8
O=C1CCCc2[nH]nc(-c3ccc(Cl)cc3)c21 | -0.7 | -4.0
CC1(C)OC2OC(C(=O)Nc3ccc4c(c3)OCCO4)C3OC(C)(C)OC3C2O1 (centres undefined) | 4.0 | 1.6
COc1cccc(C=C2Oc3c(ccc4c3CN(CC3CCCO3)CO4)C2=O)c1OC (centres undefined) | 9.3 | -9.1
SMILES | mHTT CaM bind | Pf apPOL block
COc1cc(OC)c(/C=N/NC(N)=S)cc1Br | i | ·
CCC(=O)Nc1ccc(NC(=O)COc2cccc(C)c2)cc1 | -2.3 | -2.8
CC1=NN(c2ccccc2)C(=O)/C1=C/c1ccc(N(C)C)cc1 | 42.0 | -7.2
CCOc1ccc(CN2CCc3nc(N4CCC(C)CC4)ncc3C2)cc1 | 26.9 | -3.5
CCc1[nH]c2ccccc2c1C | 50.5* | -10.7
CC1(C(=O)Nc2ccc3c(c2)OCCO3)Oc2cccnc2NC1=O (centres undefined) | -11.1 | -4.7
CCSc1nnc(-c2nn(C)c3c2CN(C(=O)C2CC2)CC3)n1C | 0.4 | -1.2
OC/C=C/C=C/c1ccc(F)cc1 | 72.0* | 3.4
O=C(C1CCCN(c2nccc3sccc23)C1)N1CCN(c2ccccc2F)CC1 (centres undefined) | 89.8* | -4.4
COc1cc(OC)cc(C(=O)N2CCc3cn(C)c4cccc(c34)C2)c1 | 54.9* | -0.8
O=C1CN(C(=O)C2CC2)C(c2ccccc2)c2cc(Br)ccc2N1 (centres undefined) | 10.0 | -3.9
S=c1[nH]nc(C2CCCCC2)n1/N=C\C=C\c1ccco1 | i | ·
O=C(Nc1cccc(F)c1)N1CCC2(CC1)Nc1cc(F)ccc1-n1cccc12 | 87.3* | -0.6
COc1ccccc1C1=NN(C(=O)CN2CCC(C)CC2)C(c2cccc(F)c2)C1 (centres undefined) | 22.3 | -6.6
Cc1ccc(C2C3CN(Cc4ccccc4)CC=C3C(C(=O)O)=C(N)C2(C#N)C#N)o1 (centres undefined) | 52.0* | 1.2
CC(=O)N1CC=C2C(C#N)=C(N)C(C#N)(C#N)C(c3cccc(Cl)c3)C2C1 (centres undefined) | 20.0 | -7.5
CS(=O)(=O)N(CC(=O)Nc1ccc(F)c(Cl)c1)c1ccccc1F | 2.3 | -6.3
COc1ccc(OC)c(NC(=O)c2cccnc2)c1 | 2.3 | -2.2
